Laboratory results from PubChem BioAssay AID588726 (The Scripps Research Institute Molecular Screening Center, 2011).
The whole screen tested about 360,000 compounds, of which about 8,200 (2.3%) were called active. No stated cut-off is given here; in the data, active means inhibition above about 27%; inactive means the rest. For the sample, actives were picked, then their nearest neighbours and some compounds at random.

Molecular target: Fructose-bisphosphate aldolase (Mycobacterium tuberculosis (strain ATCC 25618 / H37Rv)) (UniProt P9WQA3)
Test: M. tuberculosis aldolase activity blockers – biochemical, fluorescence, strain H37Rv, primary screen (AID 588726);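 further: 0% = vehicle and 100% = reference inhibitor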
Conditions: purified M. tuberculosis FBA, fluorescence read-out, at 1 µM, hits give high values

Fructose-bisphosphate aldolase (Mycobacterium tuberculosis (strain ATCC 25618 / H37Rv)), sequence (P9WQA3 whole entry, looked up): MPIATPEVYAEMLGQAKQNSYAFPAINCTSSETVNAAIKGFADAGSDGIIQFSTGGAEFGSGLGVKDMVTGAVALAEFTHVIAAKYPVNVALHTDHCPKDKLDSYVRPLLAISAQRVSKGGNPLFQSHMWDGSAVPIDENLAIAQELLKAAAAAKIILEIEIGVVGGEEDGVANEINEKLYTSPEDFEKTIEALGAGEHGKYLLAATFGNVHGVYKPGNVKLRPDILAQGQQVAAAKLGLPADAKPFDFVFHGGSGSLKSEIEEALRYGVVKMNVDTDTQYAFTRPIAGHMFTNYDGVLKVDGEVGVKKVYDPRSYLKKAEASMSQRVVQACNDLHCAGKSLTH

Row | Structure (SMILES) | inhibition
1 | COc1ccc(C(=O)NCC2CCCN2S(=O)(=O)c2cccs2)cc1OC (stereo not given) | 2.94% (inactive)
2 | O=C(NCc1cccnc1)c1cc(C2CCCN(C(=O)C3CCCCC3)C2)on1 (stereo not given) | 1.09% (inactive)
3 | NS(=O)(=O)c1cc2c(cc1Cl)NC(C(Cl)Cl)NS2(=O)=O (stereo not given) | 2.88% (inactive)
4 | O=C(Nc1nccs1)C1CCCN1S(=O)(=O)c1cccc2cccnc12 (stereo not given) | -1.37% (inactive)
5 | CCOC(=O)c1c(N)n(CCN2CCOCC2)c2nc3ccccc3nc12 | 113% (active)
6 | CCN1CCN(C(=O)CN(C)S(=O)(=O)c2ccc(OC)cc2)CC1 | -1.71% (inactive)
7 | O=C(CCNC(=O)c1ccccc1)NN=Cc1ccc(Br)o1 | 0.48% (inactive)
8 | COc1cc2c(-c3ccc4c(c3)OCO4)c(-c3ccsc3)oc(=O)c2cc1OC | 2.51% (inactive)
9 | Cc1ccccc1-c1csc(C(O)c2cccc(Cl)c2)n1 (stereo not given) | -4.41% (inactive)
10 | N#CCc1c[nH]c2ccc([N+](=O)[O-])cc12 | -4.4% (inactive)
11 | COc1cccc(NC(=O)c2cc(S(=O)(=O)N3CCc4ccccc43)cn2C)c1 | -0.54% (inactive)
12 | CCCCNC(=O)c1ccccc1NC(=O)C1=C(C)OCCS1 | 1.28% (inactive)
13 | N/C(=N\S(=O)(=O)c1ccc(Cl)cc1)N1CCOCC1 | -1.72% (inactive)
14 | O=C(NC1CCN(Cc2ccccc2)CC1)c1cc(Br)c(Br)[nH]1 | 40% (active)
15 | COc1cc(NC(=O)c2ccccc2NS(=O)(=O)c2ccc(Cl)s2)cc(OC)c1 | 2.51% (inactive)
16 | CCCS(=O)(=O)N1CCN(C(=O)c2cccs2)CC1 | 3.16% (inactive)
17 | CC1CCCCN1CCCNC(=O)Cn1ncc2c([nH]c3ccccc32)c1=O (stereo not given) | 12% (inactive)
18 | CN1CCN(c2ccc([N+](=O)[O-])c(Sc3nc4ccccc4[nH]3)c2)CC1 | -3.38% (inactive)
19 | CN(CCOc1ccccc1)Cc1nc2cc(Cl)ccc2c(=O)[nH]1 | 7.42% (inactive)
20 | Cn1nc(N)c2ncc(C(Cl)(Cl)Cl)nc21 | -3.83% (inactive)
21 | O=C(CC(n1cncn1)C(Cl)(Cl)Cl)c1ccc([N+](=O)[O-])cc1 (stereo not given) | 5.32% (inactive)
22 | CCOC(=O)Cc1cc(=O)[nH]c(=O)[nH]1 | 1.01% (inactive)
23 | CC1(C(=O)NCc2ccc(F)c(F)c2)Cc2c(-c3ccc4c(c3)OCO4)ccnc2O1 (stereo not given) | 44.6% (active)
24 | Cn1nc(-c2ccc(Cl)cc2)c2cc(C(=O)NCc3ccco3)sc21 | 43.5% (active)
25 | Cc1cccc(N(C)C(=O)c2cc3c(=O)[nH]c4ccc(C)cc4c3s2)c1 | 2.59% (inactive)
